# Sampled rows, rich in hits. Any-hit rate of the full collection: about 8%.
# SW480 rerep – DNA re-replication induction in SW480 cells. SW480 DNA re-replication, Hoechst DNA content imaging, 48 h. Potency, µM (series often up to 46.1 µM), for inactives: top-dose re-replication activation, hits mostly activators. actives 1.8% (n = 340,000). AID 624297; note: % of control where 0% means no effect; nearly all actives have a fitted effect of over 55% in size
#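 Per well, 250 cells were exposed to pinned compound for 48 hr. Nuclear DNA was visualised with Hoechst (40 min, 37 C) and total object intensity recorded by fluorescence scanning.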
# KB-V1 cytotox – kills drug-selected multidrug resistant KB-V1 cells. actives 3.4% (n = 400,000). KB-V1 MDR cells viability, CellTiter-Glo, 72 h. Potency, µM (series often up to 46.1 µM), hits mostly cytotoxic. AID 1347076; note: % is set by controls: 0 for no effect and ±100 for the full control effect; nearly all actives have a fitted effect of over 60% in size
#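 Cytotoxicity toward P-gp-expressing KB-V1 cells was determined as loss of CellTiter-Glo luminescence after 72 h at 37 degrees C. Compounds were tested in quantitative HTS format across a concentration range, with curves fitted to normalized data.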
# HT1080-NT tox – kills 2HG-producing HT-1080-NT fibrosarcoma cells; HT-1080-NT fibrosarcoma viability, CellTiter-Glo ATP luminescence, 48 h; Potency, µM (top dose mostly 46.1 µM), inactives show top-dose activity, negative = less viability, hits mostly cytotoxic; actives 1.6% (n = 360,000); AID 686970;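 note: NT is the 2HG producing partner of a matched IDH1 knockdown line; 0% = DMSO-treated cells and -100% = media-only wells without cells; nearly all actives have a fitted effect of over 55% in size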
#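 HT-1080-NT; 750 cells/well; 5% FBS RPMI; 48 h compound, 37 degrees C; CellTiter-Glo luminescence; curve fitting and curve-class assignment.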
# MCF10A rereplic – inducers of DNA re-replication in MCF 10A breast cells. Potency, µM (top dose mostly 46.1 µM), for the others: top-dose activity, positive = re-replication, usual class: activators. actives 2.9% (n = 350,000). AID 624296. MCF 10A DNA re-replication, Hoechst nuclear intensity, 48 h; note: % of control where 0% means no effect; nearly all actives have a fitted effect of over 50% in size
# KB-3-1 tox – KB-3-1 parental cell cytotoxicity; actives 1.4% (n = 400,000); Potency, µM (series often up to 46.1 µM), usual class: cytotoxic; KB-3-1 viability, CellTiter-Glo ATP luminescence, 72 h; note: % is set by controls: 0 for no effect and ±100 for the full control effect; nearly all actives have a fitted effect of over 60% in size
#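 Parental KB-3-1 adenocarcinoma cells in phenol-red-free DMEM with 10% FBS were pin-treated with compounds at several concentrations, incubated 72 h at 37 °C, and viability read by CellTiter-Glo luminescence; concentration-effect curves were fitted after normalization.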
# HT1080 IDH1KD tx – toxicity to HT-1080 IDH1 knockdown cells (counter line); HT-1080 IDH1 knockdown viability, ATP luminescence, 48 h; Potency, µM (series often up to 46.1 µM), inactives show top-dose activity, negative = toxicity, usual class: cytotoxic; actives 2% (n = 360,000); AID 686971;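 note: 0% = DMSO wells and -100% = cell-free medium wells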
#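 After a 2 h attachment period, IDH1KD HT-1080 cells took pin-transferred compound for 48 h at 37 °C; ATP-based luminescence after 10 min room-temperature reagent incubation reported viability.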
# * hit, by the source's call; i = inactive; ? = inconclusive; · = no result shown; [ ] = dose if it differs, or a comment. Calls come from the whole dose curve; as a rule, active = well fitted curve in the direction sought with a large enough effect; inconclusive = small, poorly fitted or top-dose-only effect, or another doubt; inactive = no such curve, though single readings can be large; an effect the other way counts as inactive or inconclusive. Potency is the fitted concentration of half-maximal effect.
SMILES,SW480 rerep,KB-V1 cytotox,HT1080-NT tox,MCF10A rereplic,KB-3-1 tox,HT1080 IDH1KD tx
COc1ccccc1C(=O)NCCC(=O)Nc1nc2ccccc2[nH]1,-34%,i,-11%,-1%,i,-5%
COc1ccc(C(=O)N(C)CCCC2CCCC2)cc1OC1CCN(C(C)C)CC1,15%,?,?,?,?,?
Brc1ccc(CSc2nnc(-c3ccccn3)n2Cc2ccco2)cc1,?,7.3µM*,?,?,i,11µM*
Cc1nn(-c2ccccc2)c(Cl)c1/C=N/NC(=O)OC(C)(C)C,-12%,13µM*,-2%,?,i,-17%
COc1ccccc1CNC(=O)c1cnc(N(C)C)nc1,·,i,·,·,i,·
COc1cc(/C=N/NC(=O)c2ccc(CN3C(=O)c4cccc5cccc3c45)cc2)cc(OC)c1O,-4%,i,-29%,9%,?,?
N#C/C(=C/c1ccc(N2CCCCCC2)o1)c1cccc(F)c1,?,15µM*,11µM*,?,i,6.3µM*
CCCn1c(=N)n(CC(O)COc2cccc(C)c2)c2ccccc21 (stereo not given),11%,15µM*,-18%,3%,?,?
Cc1ccc(CN2CC(C(=O)Nc3ccc(C)c(S(=O)(=O)N4CCCCC4)c3)CC2=O)cc1 (stereo not given),1%,21µM*,-4%,?,16µM*,-26%
CCOc1cc(N2CCOCC2)c(OCC)cc1NC(=O)COc1ncnc2ccccc12,-4%,16µM*,-16%,7%,i,-2%
CC(=O)Nc1ccc(C)cc1-c1nc2ccccc2n(CC(=O)Nc2cc(Cl)ccc2C)c1=O,·,i,·,·,i,·
CCc1nn(CC(=O)NCCc2ccc(OC)cc2OC)c(=O)c2cc3occc3n12,-5%,i,3%,-2%,i,9%
Cc1[nH]c2ccc(C(=O)OC(C)C(=O)NCc3ccccc3)cc2c1C (stereo not given),?,16µM*,?,15µM*,16µM*,?
CCOC(=O)C1(CC2CC2)CCN(Cc2cnc(-c3ccc(OC)cc3)nc2)CC1,-45%,?,-9%,13µM*,?,?
O=C(NCc1ccccc1)C1Cc2c(-c3ccc(Cl)cc3)ccnc2O1 (stereo not given),·,1.5µM*,?,·,5.8µM*,0.73µM*
CC(C)(C)OC(=O)C[C@@H]1C/C=C\C[C@@H](CC(=O)N(CCO)Cc2ccccc2)C(=O)N[C@H](C(C)(C)C)COC1=O,-16%,i,12%,-1%,?,7%
Cc1ccc(CNC(=O)c2cc3c(=O)n4ccccc4nc3n(Cc3ccco3)c2=N)cc1,16µM*,i,-9%,7.9µM*,i,-7%
COC(=O)c1nn(-c2ccccc2)c2nnc(Cc3ccc(C)cc3)c(=O)n12,1%,?,-4%,-11%,i,11%
Cc1ccc(-c2nnc3ccc(SCC(=O)N4CCCc5ccccc54)nn23)cc1,-8%,16µM*,-24%,4%,i,?
COc1cccc(CNC(=O)c2ccc3nc(CCc4ccccc4)oc3c2)c1OC,·,i,·,·,i,·
COC(=O)C1(C)CCCC2(C)C3CCC(C(C)C)C(CO)C3C(CO)CC12 (stereo not given),·,?,-19%,·,i,-6%
Cc1cc([N+](=O)[O-])ccc1NC(=O)/C=C/c1cccs1,-94%,8.2µM*,3%,-62%,?,8%
CCOC(=O)c1ccc(-n2c(-c3ccc(C)cc3)c(C)n3c4c(=O)n(C)c(=O)n(C)c4nc23)cc1,·,i,·,·,i,·
CC(C)C(=O)N1CCN(CCN2C(=O)c3cccc4cccc(c34)C2=O)CC1,4%,i,4%,-1%,i,11%
Cc1cccc(C)c1NC(=O)Cn1cc(S(=O)(=O)Cc2ccc(F)cc2)c2ccccc21,·,i,·,·,i,·
SMILES,SW480 rerep,KB-V1 cytotox,HT1080-NT tox,MCF10A rereplic,KB-3-1 tox,HT1080 IDH1KD tx
CCc1nc2ccc(C(=O)NCCc3ccccc3OC)cc2nc1CC,4%,i,4%,5%,i,5%
CC(C)OC(=O)c1c(NC(=O)C2c3ccccc3Oc3ccccc32)sc2c1CCCC2,·,i,·,·,i,·
COc1ccc(-c2nc(CN3CCC(C(=O)N4CCOCC4)CC3)c(C)o2)cc1OC,0%,i,-1%,1%,?,13%
COc1cc(NS(=O)(=O)c2ccc3[nH]c4c(c3c2)CCCCCC4)cc(OC)c1,·,?,·,·,i,·
COc1ccc(/C=C2\CN(Cc3ccccc3)C/C(=C\c3ccc(OC)cc3)C2=O)cc1,·,?,?,8.2µM*,?,23µM*
CC(NS(=O)(=O)c1ccc(F)cc1)C(=O)Nc1ccc2c(c1)OCCO2 (stereo not given),21µM*,i,-5%,17%,i,3%
COc1cc(OC)c(OC)cc1/C=C/C(=O)c1ccc(NS(=O)(=O)c2ccc(C)cc2)cc1,?,15µM*,-21%,5.8µM*,i,-20%
O=C(c1ccc([N+](=O)[O-])o1)N1CCc2ccccc21,21µM*,?,-2%,9.2µM*,?,?
CN(CC(=O)NCCN1CCN(c2ccccc2)CC1)S(=O)(=O)c1ccc2c(c1)CCC(=O)N2,-12%,i,0%,2%,i,-2%
Cc1ccc(-n2c(=O)[nH]c3sc4c(c3c2=O)CCNC4)cc1C,·,i,·,·,i,·
Cc1ccc(S(=O)(=O)Nc2ccc(-c3nc4ccc(C)cc4s3)cc2)cc1,?,i,0%,23µM*,i,-21%
Cc1cc(C)c(C)c(OCCOCCNCc2ccccc2)c1,?,15µM*,-17%,?,i,-10%
CC1(C)CC(=O)c2cc(C(=O)Nc3ccccc3)c(=O)[nH]c2C1,·,i,·,·,i,·
CCOC(=O)C1(C)CCCN(C(=O)c2cccc(C(F)(F)F)c2)C1 (stereo not given),·,i,-2%,·,i,0%
Cc1oc(-c2cccc(Cl)c2)nc1CN1CCCC(C(=O)NC(C)c2ccc3c(c2)OCCO3)C1 (stereo not given),?,26µM*,?,?,?,16µM*
C#CCOCCOCCOCCNc1nc(N2CCN(C(=O)CCCCCCCCCCNC(=O)[C@@H](CCSC)n3cc(CCO)nn3)CC2)nc(N2CCN(C(=O)CCCCCCCCCCNC(=O)[C@H](CO)n3cc(CCCCCN)nn3)CC2)n1,-1%,i,?,-6%,i,?
COc1ccc(NC(=O)CC2CC3CCC2C3)cc1S(=O)(=O)N1CCOCC1 (stereo not given),-2%,13µM*,16%,9%,i,6%

# Assay outcomes (PubChem)
